Assay results taken from PubChem BioAssay AID488896 (Broad Institute, 2010).
Among all 320,000 compounds or so, about 3,100 (0.97%) were called active.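 The calls were made as follows: active = mean replicate inhibition of at least 70% and a set share of replicates each scoring 70 or more; inconclusive = meets just one of the two criteria; inactive = fails both criteria.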 The sample as a whole holds a higher share of actives than the screen did.

biological target: Scavenger receptor class B member 1 (Mus musculus) (UniProt Q61009); assay: mouse SR-BI DiI-HDL uptake blockers – ldlA[mSR-BI] cells, fluorescence, single point, primary screen (AID 488896); conditions: ldlA[mSR-BI] CHO cells, 3 h, at 12.5 µM, hits give high values;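 also: 0% = median of neutral control wells and 100% = median of positive control wells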
Sequence (Q61009 whole entry, looked up): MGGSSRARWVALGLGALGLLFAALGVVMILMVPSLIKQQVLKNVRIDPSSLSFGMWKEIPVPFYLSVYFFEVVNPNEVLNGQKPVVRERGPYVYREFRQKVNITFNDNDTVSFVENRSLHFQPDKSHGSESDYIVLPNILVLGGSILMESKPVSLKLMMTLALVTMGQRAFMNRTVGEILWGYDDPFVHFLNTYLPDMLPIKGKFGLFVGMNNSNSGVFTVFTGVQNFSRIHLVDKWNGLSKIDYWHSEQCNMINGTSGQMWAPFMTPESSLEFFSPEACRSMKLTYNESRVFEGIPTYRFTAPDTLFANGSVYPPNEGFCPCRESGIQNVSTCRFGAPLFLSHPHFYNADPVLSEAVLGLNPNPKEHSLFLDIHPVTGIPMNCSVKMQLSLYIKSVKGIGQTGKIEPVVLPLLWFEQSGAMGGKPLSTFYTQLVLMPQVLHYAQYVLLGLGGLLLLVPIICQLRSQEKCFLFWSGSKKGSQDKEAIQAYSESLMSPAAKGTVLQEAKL

Row | SMILES | inhibition
1 | Cc1cc(C(=O)CSc2nc(N)cc(=O)[nH]2)c(C)n1Cc1ccco1 | -21.5% (inactive)
2 | Nc1cc2c(cc1Br)-c1ccc(F)cc1C2=O | 22.3% (inactive)
3 | COC(=O)CCc1sc(Nc2ccc(Br)cc2)nc1-c1ccc(OC)cc1 | 87.4% (active)
4 | OCC1(CO)CC2(C1)CC(CO)(CO)C2 | -21.2% (inactive)
5 | CC(C)=C(NC(=O)c1ccccc1)C(=O)N/N=C(\C)c1ccccc1O | -7.68% (inactive)
6 | COc1cc(NC(=O)c2cccs2)ccc1NC(=O)c1ccccc1Cl | 83.3% (active)
7 | COc1ccc2sc(-c3ccc(N(C)C)cc3)c(C#CCO)c2c1 | 99.4% (active)
8 | CC12CCCCC1=CC(=O)CC2 (stereo not given) | -0.111% (inactive)
9 | O=S1(=O)CCOC[C@H](Cc2ccccc2)N1Cc1ccccc1Br | -16.4% (inactive)
10 | CC(=O)c1ccc(NC(=O)C(C)OC(=O)c2ccc(NS(=O)(=O)c3ccc4[nH]c(=O)[nH]c4c3)cc2)cc1 (stereo not given) | 18.7% (inactive)
11 | Cc1ccc(C)c(N2CCN(C(=O)CCCn3c(=O)c4cccn4c4cccnc43)CC2)c1 | 84.4% (active)
12 | CCOc1ccc(NC(=O)CN(C)C(=O)CCSc2ccc(F)cc2)cc1OCC | 39.6% (inactive)
13 | Cc1[nH]n(-c2ccccc2)c(=O)c1/C=N/NC(=O)c1ccoc1C | 69.6% (inactive)
14 | Cc1cn(C2CC(O)C(CO)O2)c(=O)n(CCCc2ccccc2)c1=O (stereo not given) | 2.76% (inactive)
15 | N#Cc1c(NC(=O)c2ccc(N3CCOCC3)c([N+](=O)[O-])c2)sc2c1CCCC2 | 83.7% (active)
16 | CCOc1ccc(S(=O)(=O)N2CCN(C(=O)c3oc4ccccc4c3C)CC2)cc1 | -15.2% (inactive)
17 | CC1=C(C)CC(C(=O)NNC(=O)c2ccccc2O)C(C(=O)O)C1 (stereo not given) | 13.9% (inactive)
18 | CCCn1c(C(O)c2ccc(OCC)cc2)nc2ccccc21 (stereo not given) | 14% (inactive)
19 | O=C(CNC(=O)c1cccnc1)N/N=C/c1cccnc1 | -11% (inactive)
20 | COc1ccc(Nc2ccc3ccccc3c2)cc1 | 31.3% (inactive)
21 | C=CC(=O)Nc1ccc(Nc2ccnc(Nc3ccc(N4CCN(C)CC4)cc3)n2)cc1 | 5.16% (inactive)
22 | O=C1Nc2ccc(Br)cc2/C1=N/N=C/C1=C(N2CCOCC2)C(=C\c2ccccc2)/CC1 | 147% (active)
23 | O=C(Nc1ccccc1C(=O)O)c1cc(S(=O)(=O)N2CCCCC2)cs1 | -2.98% (inactive)
24 | O=C(Cc1ccc(NC(=O)C2CCCN(C(=O)CCc3ccccc3)C2)cc1)Nc1ccc(C(=O)N2CCOCC2)cc1 (stereo not given) | 58.6% (inactive)

Row | SMILES | inhibition
25 | CCC(=O)Nc1nc(C)c(C(=O)Nc2cccc(Cl)c2)s1 | 49.6% (inactive)
26 | CN(C)C(CNC(=O)c1cc2ccccc2o1)c1ccccc1 (stereo not given) | 6.69% (inactive)
27 | CCn1c2ccccc2c2cc(NC(=O)COC(=O)c3cc(S(=O)(=O)N4CCCCC4)ccc3Cl)ccc21 | 77.1% (active)
28 | CC(=O)OC1CCC2(C)C(=CCC3C4CC(=O)N(O)C(=O)C4(C)CCC32)C1 (stereo not given) | -19% (inactive)
29 | COc1ccc(OC)c(Cc2cnc3nc(N)nc(N)c3c2C)c1 | 25.9% (inactive)
30 | CC1=NN(C(=O)c2ccccc2Br)C(O)(c2cccnc2)C1 (stereo not given) | -13.8% (inactive)
31 | CC(C)Cn1cnc2c(SCc3ccc(Cl)cc3)nc(N)nc21 | 7.71% (inactive)
32 | Oc1c(Cl)cc(Cl)c(Cl)c1Cc1c(O)c(Cl)cc(Cl)c1Cl | 78.2% (active)
33 | Cc1ccc(C(=O)O)c(NC=O)c1OCc1ccccc1 | -19.3% (inactive)
34 | CN(CCc1ccccc1)C(=O)c1cccc(NC(=O)Cc2cccc(NC(=O)C3CCCN(C(=O)C4CCC4)C3)c2)c1 (stereo not given) | 26.9% (inactive)
35 | O=C(NCC1CCCCC1)NCC1CCCCC1 | -12.9% (inactive)
36 | CC1=CC(C)(C)N(C(=O)CSc2nccn2C)c2cc(C)ccc21 | -2.67% (inactive)
37 | CCOC(=O)N(Cc1ccccc1)C1CC1 | 1.61% (inactive)
38 | COc1cccc(C(=O)Nc2ccc(N3CCCC3)cc2)c1 | 80.4% (active)
39 | CCOc1cc(NC(=O)c2ccco2)c(OCC)cc1NC(=O)COc1ccccc1 | 80.9% (active)
40 | O=C(CSc1nnc(N2CCOCC2)n1-c1cccc(F)c1)N1CCN(c2ccccn2)CC1 | 0.884% (inactive)
41 | O=C(NNc1nc(N2CCCC2)nc(N2CCCC2)n1)c1ccccc1 | -25.2% (inactive)
42 | COc1ccc(NC(=O)c2cc(-c3cc(OC)c(OC)c(OC)c3)nc3ccccc23)c(OC)c1 | 78.3% (active)
43 | Cc1cccc(NC(=O)c2sc(-c3ccccc3)nc2-c2ccc([N+](=O)[O-])cc2)c1 | 77.7% (active)
44 | Cc1cccc(NC(=S)N2CCC(C(=O)c3ccc(F)cc3)CC2)c1 | 14.1% (inactive)
45 | CCOc1ccc(NC(=O)c2ccc(NC(=O)COC(=O)c3ccc(NC(=O)CC#N)cc3)cc2)cc1 | 57.5% (inactive)
46 | COc1cccc(CC(=O)Nc2ccc(-c3csc(C)n3)cc2)c1 | 22% (inactive)
47 | CCC1([N+](=O)[O-])COC(c2ccc(C(C)C)cc2)OC1 (stereo not given) | -13.9% (inactive)
48 | CC1CN(Cc2ccccc2)C(=S)NC1=O (stereo not given) | -4.96% (inactive)

Row | SMILES | inhibition
49 | COc1ccc(-c2c(C)cc3oc(=O)cc(-c4ccccc4)c3c2C)cc1C=O | 75.1% (active)
50 | CC(C)CN(C(=O)COC(=O)c1ccc2ccccc2c1)c1c(N)n(Cc2ccccc2)c(=O)[nH]c1=O | 27.1% (inactive)
51 | CCC(=O)c1ccc(OCC(=O)Nc2ccc(N3CCCCC3)cc2)cc1 | 35.5% (inactive)
52 | Cc1nc(Nc2ccccc2C)c2cnn(C)c2n1 | -3.29% (inactive)
53 | O=C(OCCOc1ccccc1F)c1cc(S(=O)(=O)N2CCOCC2)ccc1F | 12.6% (inactive)
54 | Cc1c(Cl)c([N+](=O)[O-])nn1Cc1ccc(C(=O)N/N=C\c2cc(Cl)ccc2O)o1 | 129% (active)
55 | O=C1NCC(Nc2ccccc2)C(=O)N1 (stereo not given) | -24.4% (inactive)
56 | C/C(CC(=O)NC(C)c1ccccc1)=N\NC(N)=S (stereo not given) | 86.3% (active)
57 | O=C(NCc1ccccc1)c1cccc(NC(=O)C2CCCCC2)c1 | 0.488% (inactive)
58 | CCOc1cc(NC(=O)c2ccccn2)c(OCC)cc1NC(=O)c1ccc(OC)cc1 | 72.3% (active)
59 | O=C1COc2c1ccc(O)c2O | -17.3% (inactive)
60 | COc1ccc(C(=O)Nc2cccc(/C=C(/CCC(=O)O)c3nc4ccccc4s3)c2)cc1 | 36.4% (inactive)
61 | COc1ccc(NC(=O)/C(N=Nc2cccc(S(=O)(=O)Nc3ccc(SC(F)F)cc3)c2)=C(\C)O)cc1 | -19.4% (inactive)
62 | O=C1C[C@@H]2c3c(cccc3CN1Cc1ccccc1)C[C@@H](O)[C@H]2O | -2.09% (inactive)
63 | COc1ccc(-c2c(C)cc3oc(=O)cc(-c4ccccc4)c3c2C)cc1F | 68.3% (inactive)
64 | OCCN1CCN(c2nnc(-c3ccccc3)c3ccccc23)CC1 | 3.57% (inactive)
65 | CCC(C(=O)OCC(=O)Nc1ccccc1-c1ccccc1)c1ccccc1 (stereo not given) | -4.74% (inactive)
66 | CC(=O)N1CCc2ccc(N)cc21 | 12.2% (inactive)
67 | CN1CCN(c2ccc(S(=O)(=O)Nc3ccccc3)cc2[N+](=O)[O-])CC1 | -5.63% (inactive)
68 | Nc1nc(-c2ccccc2)cc(-c2ccccc2)n1 | 9.59% (inactive)
69 | CC(=O)c1cccc(-c2ccc(CN3C(CC(C)C)C(=O)N(Cc4cn(CC5CCCCC5)nn4)CCS3(=O)=O)cc2)c1 (stereo not given) | 48.8% (inactive)
70 | c1ccc(C(=NNc2nc3ccccc3s2)c2ccccn2)cc1 | 40.5% (inactive)
71 | CCCCCCCCNS(=O)(=O)CCNC1CCCCC1 | -5.35% (inactive)
72 | CCOc1ccccc1NC(=O)Nc1cc(OC)ccc1OC | 76.1% (active)

Row | SMILES | inhibition
73 | CCOc1ccc(/C=C(/C#N)c2nnc(N3CCOCC3)n2-c2ccccc2)cc1OC | -9.11% (inactive)
74 | C=CCCC(=O)N1C[C@H]2CON(C)[C@H]2C[C@H]1c1cccc(Nc2ccccc2)c1 | 2.33% (inactive)
75 | O=C(N/N=C/c1ccc(OCC2COCCO2)cc1)c1ccc(Br)cc1 (stereo not given) | 74.1% (active)
76 | CNN/C(N=Cc1ccc([N+](=O)[O-])s1)=N\S(=O)(=O)c1cc(C)c(Cl)cc1SCc1ccccc1 | -9.94% (inactive)
77 | COc1cccc(/C=N/Nc2cc(C)nc(-c3ccccc3O)n2)c1O | 84.7% (active)
78 | Cn1cc(C(=O)c2ccc(Cl)cc2Cl)cc1C(=O)NN | 25.2% (inactive)
79 | CCOc1ccc(-c2nnn(CC(=O)N3CCN(c4ccc(F)cc4)CC3)n2)cc1OCC | 48.2% (inactive)
80 | CC(C)(C)S(=O)(=O)N1Cc2cc(CO)cc(CCO)c2[C@H]1CCO | 2.47% (inactive)
81 | CCCCC(=O)Nc1ccccc1N1CCN(c2ccc(F)cc2)CC1 | 34% (inactive)
82 | COc1cccc(/C=N/NC(=O)CNC(=O)c2ccc(S(=O)(=O)N3CCOCC3)cc2)c1OC | 8.73% (inactive)
83 | O=C(N/N=C/c1ccc(OC(=O)c2ccccc2Cl)cc1)c1ccc(O)cc1 | 44.4% (inactive)
84 | COc1ccc(-c2c(C)cc3oc(=O)cc(-c4ccccc4)c3c2C)cc1OC | 66.6% (inactive)
85 | CCN(CC)c1ccc(C(=O)N/N=C/c2ccc(N3CCOCC3)cc2)cc1 | 25% (inactive)
86 | COc1ccc(/C=N/Nc2cc(N3CCOCC3)nc(C)n2)c(OC)c1 | 52.8% (inactive)
87 | O=C(COC(=O)c1cc(S(=O)(=O)N2CCCCC2)ccc1Cl)NCc1ccco1 | 17.2% (inactive)
88 | Cc1ccccc1N/N=C/c1ccc(N2CCOCC2)cc1 | 15.9% (inactive)
89 | COc1ccc(/C=C2/C(=O)N(c3ccccc3)N=C2C)c(OC)c1 | 30.7% (inactive)
90 | CCN(CC(=O)Nc1c(F)cccc1F)C(=O)Cc1cccs1 | 9.34% (inactive)
91 | NC(=O)c1ncn([C@@H]2O[C@H](CNCc3cnc(N4CCOCC4)s3)[C@@H](O)[C@H]2O)n1 | 12% (inactive)
92 | N#CC(Cc1cc2ccccc2n1S(=O)(=O)c1ccccc1)OCc1ccccc1 (stereo not given) | 4.98% (inactive)
93 | CC(C)CN1CC(C)C(=O)N(c2ccccc2)C1=S (stereo not given) | -3.77% (inactive)
94 | CC(C)c1ccc(C=NNc2ccc([N+](=O)[O-])cn2)cc1 | -2.92% (inactive)
95 | COc1ccc(/C=N/NC(=O)c2cc(-c3cccc(C)c3)nc3ccccc23)cc1O | 66.3% (inactive)
